# Several values for one entry are separate records, joined by “and”; a condition that tells them apart may be missing. Equal entries are not always repeated. The panel holds about 83,000 compounds, 20% with a hit somewhere; the sample as a whole holds those more often.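 The test compound was applied at a single concentration to cells in 96-well plates for 48 hours, and percent growth was recorded.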 More than one record can exist for a structure, and the calls need not agree. Activity calls are given as the source filed them.
# Tested on: SNB-75 CNS
# Experiment: NCI-60 one-dose screen, 48 h (100 = growth as untreated, 0 = no growth, -100 = all killed)
# Conditions: 10 µM
# Experimental: Growth inhibition of the SNB-75 human tumor cell line is measured as a screen for anti-cancer activity. Cells are grown in 96 well plates and exposed to the test compound for 48 hours. Compounds are tested at a single concentration, which is 10^-5 M for most compounds. The reported endpoint is percent growth (GI% or GIPRCNT), where numbers from 0 - 100% represent growth inhibition, and numbers from -100% - 0 represent cell death. For example, a value of 40 represents 60% growth inhibition. A value of 0 means no net growth occurred over the course of the experiment. A value of -40 indicates 40% of cells at the beginning of the experiment died by the end of the experiment. A value of -100 means all cells are dead at the end of the experiment.
# NCI-60 Human Tumor Cell Lines Screen was performed using the standard one-dose NCI protocol, which is described in more detail at https://dtp.cancer.gov/discovery_development/nci-60/default.htm.
# Compounds with GIPRCNT values below 10 were considered active. Activity score was based on GIPRCNT using the following formula: […]
# Score is 0 for GIPRCNT values of 100 or above, 50 for GIPRCNT values of 0, and 100 for GIPRCNT values of -100.
row,Compound,growth
1,COc1ccc(Cl)cc1C(=O)NCCc1ccc(S(=O)(=O)NC(=O)NC2CCCCC2)cc1,104% (inactive) and 94% (inactive)
2,CCc1ccccc1-n1c(N)c(C#N)c(-c2ccc(OC)c(OC)c2)c(C#N)c1=O,98% (inactive)

# Same assay, conditions: 10 µM unless noted
row,Compound,growth
1,Oc1c(Cl)cc(Cl)cc1Sc1cc(Cl)cc(Cl)c1O,97.2% (inactive) and 55.2% (inactive) and 100% (inactive)
2,COc1ccc(NC(=S)Nc2ccccn2)cc1,152% (inactive)
3,CCCCOc1cc(C(=O)NCCN(CC)CC)c2ccccc2n1,75.2% (inactive) and 88.9% (inactive)
4,N#CC(C#N)=C/C=C/c1cccc([N+](=O)[O-])c1,68.2% (inactive) and 11.3% (inactive)
5,Cc1ccc(S(=O)(=O)Nc2ccc3cc([N+](=O)[O-])ccc3c2[N+](=O)[O-])cc1,80% (inactive) and 106% (inactive)
6,OC1CCC(Oc2cccc3cnc(Nc4ccc5nc[nH]c5c4)nc23)CC1 (stereo not given),-22.7% (active) and 37.5% (inactive)
7,O=C(O)C1(C(=O)O)CCC1.[NH2-].[NH2-].[Pt+2],84.7% (inactive) and 88.6% (inactive)
8,CCOC(=O)Nc1ccc2c(c1)/C(=N\NC(N)=S)c1ccccc1-2,70.2% (inactive) and 66.4% (inactive)
9,C1CCCCNCCC1,99.5% (inactive)
10,N=C1N=C(N)CS1,92.1% (inactive)
11,CN1CCN(c2ccc3nc(-c4c(N)c5c(F)cccc5[nH]c4=O)[nH]c3c2)CC1,35.3% (inactive) and 28.4% (inactive)
12,O=S(=O)(Nc1ccccc1)C1CCCCC1,86.7% (inactive) and 94.7% (inactive)
13,O=C1CCN(Cc2ccccc2)C(=S)N1,125% (inactive) and 83.2% (inactive)
14,CCN(CC)CCOc1ccc2c(c1)C(=O)c1cc(OCCN(CC)CC)ccc1-2,74.9% (inactive) and 67.1% (inactive)
15,Cn1c(=O)n(-c2ccc(C(C)(C)C#N)cc2)c2c3cc(-c4cnc5ccccc5c4)ccc3ncc21,-30.1% (active) and -24.4% (active)
16,O=CC(O)C(O)C(O)CO (stereo not given),104% (inactive) and 97.8% (inactive)
17,Nc1ncnc2c1ncn2C1CC(O)C(CO)O1 (stereo not given),89.7% (inactive) and 92.9% (inactive)
18,CCN(CC)CCCC(CNc1ccnc2cc(Cl)ccc12)c1ccc(Cl)cc1 (stereo not given),-76.2% (active) and -39.9% (active)

row,Compound,growth
1,N#CCCOc1ccccc1,101% (inactive)
2,CCCCCCCCCCCCCCCc1cc(O)ccc1N,63.5% (inactive) and 30.1% (inactive)
3,CN(C)c1ccc(C(=C2C=CC(=[N+](C)C)C=C2)c2ccccc2Cl)cc1,-58.6% (active) and -96.1% (active)
4,c1ccc2cc(C[n+]3ccn(Cc4ccc5ccccc5n4)c3)ccc2c1,18.9% (inactive) and 33.2% (inactive)
5,CC1(c2ccc3ccccc3c2)CCC(=O)O1 (stereo not given),100% (inactive)
6,CN(C)c1ccc2nc3ccc(N)cc3[n+](-c3ccccc3)c2c1,18.6% (inactive) and 52.4% (inactive)
7,ClC/C=C/CSc1ncnc2nc[nH]c12,108% (inactive) and 92.7% (inactive)
8,Cn1cnc([N+](=O)[O-])c1Sc1ncnc2nc[nH]c12,39.2% (inactive) and 58% (inactive)
9,COc1ccc(Cn2c(NCCN=C(N)N)nc(=O)n(Cc3ccc(F)cc3)c2=O)cc1,55.1% (inactive) and 22.7% (inactive)
10,O=C(/C=C/c1ccccn1)c1ccccc1O,75% (inactive)
11,Cc1nn(-c2ccc(Cl)cc2)c2ncnc(N/N=C/c3ccccc3O)c12,-15.1% (active) and 35.9% (inactive)
12,COc1cc2c(c(OC)c1OC)-c1ccc(OC)c(=O)cc1[C@@H](NC(C)=O)CC2,35.6% (inactive) and 76.6% (inactive) and 19.3% (inactive)
13,CN(C)CCC(=O)c1ccc(Cl)cc1,78.6% (inactive) and 114% (inactive)
14,Nc1ccccc1Nc1ccccc1,106% (inactive) and 90.7% (inactive)
15,CC12CCC(CC1)C(C)(C)O2,74% (inactive)
16,O=C(N/N=C/c1cccc2ccccc12)C1CC1,90.9% (inactive) and 85% (inactive)
17,CCN(CC)C(=S)SSC(=S)N(CC)CC,72.6% (inactive) and 93.2% (inactive)
18,O=[N+]([O-])c1ccc(/C=N\NC(=S)Nc2ccc(F)cc2)cc1,92.5% (inactive) and 97.9% (inactive)

# Same assay, conditions: 100 µM
row,Compound,growth
1,COc1ccc(Cl)cc1C(=O)NCCc1ccc(S(=O)(=O)NC(=O)NC2CCCCC2)cc1,67.4% (inactive)
2,CCc1ccccc1-n1c(N)c(C#N)c(-c2ccc(OC)c(OC)c2)c(C#N)c1=O,-43% (active)

# Source: PubChem BioAssay (NCI)
